Source: PubChem (National Center for Advancing Translational Sciences (NCATS))
HPGD inh = HPGD (human) dehydrogenase inhibition; P15428; purified HPGD, NADH fluorescence kinetic, PGE2 substrate; Potency, µM, inactives show at the top dose activity change, negative = inhibition, actives largely listed as inhibitors; hit rate 4.3% among 150,000; AID 894; active = well fitted inhibition curve with a large enough effect, not every such curve was filed as active; inconclusive = small, poorly fitted or top-dose-only effect, or another doubt; inactive = no such curve, though single readings can be large or run the other way; note: potency is the fitted concentration of half-maximal effect
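20 nM HPGD preincubated 15 min at room temperature with compound in 50 mM Tris-HCl pH 8, 0.01% Tween 20. Started with 1 mM NAD+ and 30 uM prostaglandin E2; NADH fluorescence (360/450 nm) read 5 times over 30-s intervals, last minus first.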
IMPase inh = IMPase inhibition in cells | inhibition (IP1 accumulation), % at 46.1 µM | CHO-M1 cells, IP1 accumulation, HTRF TR-FRET ratio | P97697 | 120,000 tested, under 10 active | AID 901; active = well fitted curve in the direction sought with a large enough effect in the signal ratio, not every such curve was filed as active; inconclusive = small, poorly fitted or top-dose-only effect, or a change in a side signal; inactive = no such curve, though single readings can be large or run the other way; the % refers to the signal ratio;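 note: cells stimulated with carbachol in lithium chloride buffer; plate controls were DMSO basal wells for no effect and reference inhibitor wells for full effect; higher means more IMPase inhibition seen as more IP1 and lower FRET ratio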
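Seeded CHO-M1 cells were dosed with compound at up to 46 uM, stimulated with carbachol for 30 min, then lysed in IP-One detection reagents. Higher IP1 lowers the TR-FRET signal.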
12-hLO inh = 12-hLO (ALOX12) enzyme inhibition; P18054; purified 12-hLO, xylenol orange hydroperoxide absorbance; Potency, µM (doses to about 57.1 µM), for inactives: at the highest dose activity change, negative = inhibition, hits mostly inhibitors; hit rate 0.12% among 150,000; AID 1452; note: potency is the fitted concentration of half-maximal effect; nearly all actives have a fitted effect of over 55% in size
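Purified human 12hLO (150 nM final) was preincubated with compounds for 15 min at room temperature in 25 mM Hepes pH 7.0, 0.01% Triton X-100, then reacted with 40 uM arachidonic acid for 30 min. Hydroperoxide was detected with ferrous iron/xylenol orange.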
15-hLO-2 inh = blocks human 15-lipoxygenase 2 activity; O15296; purified 15hLO-2, xylenol orange hydroperoxide absorbance; Potency, µM (series often up to 57.1 µM), without a hit: at the top dose activity change, negative = inhibition, hits mostly inhibitors; hit rate 0.56% among 110,000; AID 881; note: potency is the fitted concentration of half-maximal effect; nearly all actives have a fitted effect of over 60% in size
Target sequence (O15296 whole entry, looked up): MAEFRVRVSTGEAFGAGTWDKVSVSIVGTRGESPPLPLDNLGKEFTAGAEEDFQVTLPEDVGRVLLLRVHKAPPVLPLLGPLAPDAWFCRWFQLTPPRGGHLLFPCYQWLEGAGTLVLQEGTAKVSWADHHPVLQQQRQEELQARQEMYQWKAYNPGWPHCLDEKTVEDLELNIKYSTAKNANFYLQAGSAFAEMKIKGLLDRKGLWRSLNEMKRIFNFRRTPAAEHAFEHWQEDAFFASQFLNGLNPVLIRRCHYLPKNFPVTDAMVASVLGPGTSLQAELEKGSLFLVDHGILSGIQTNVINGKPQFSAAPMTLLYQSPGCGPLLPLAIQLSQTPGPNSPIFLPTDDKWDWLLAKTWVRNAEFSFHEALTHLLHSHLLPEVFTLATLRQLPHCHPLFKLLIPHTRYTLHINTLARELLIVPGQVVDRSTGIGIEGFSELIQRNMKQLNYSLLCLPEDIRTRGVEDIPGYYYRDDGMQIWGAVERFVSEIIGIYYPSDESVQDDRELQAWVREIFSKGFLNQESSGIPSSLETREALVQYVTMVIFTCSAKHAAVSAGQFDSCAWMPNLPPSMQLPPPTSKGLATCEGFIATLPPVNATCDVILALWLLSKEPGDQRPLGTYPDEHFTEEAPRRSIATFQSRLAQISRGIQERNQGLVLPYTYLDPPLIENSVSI
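Screening format was qHTS against 50 nM purified 15hLO-2 in Hepes pH 7.5 with detergent. Activity follows hydroperoxide formation from 45 uM arachidonic acid, measured as 573:405 nm absorbance ratio of the ferric-xylenol orange complex.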
PNC assembly inh = blocks assembly of the perinucleolar compartment; PC3M PTB-GFP, PNC prevalence imaging, 16 h; stronger effect = lower value; hit rate 3.1% among 140,000; AID 2417; activity change (PNC), negative = inhibition, % at 10 µM;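 active = readout at or below -70, meaning at least 70% loss of cells showing the perinucleolar compartment, a nuclear body marking cancer cells; inconclusive = readout between -30 and a set limit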;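 note: plate controls were DMSO wells for no effect and camptothecin positive control wells for full effect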
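Read-out is percentage of cells bearing a perinucleolar compartment, from automated 20x imaging of fixed, Hoechst-stained PC3M PTB-GFP cells. Cells were seeded 4 h, then exposed 16 h to compound (23 nl of library stock) in duplicate plates.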
IMPase Li inh = membrane-permeable IMPase blocker, potentiated with lithium. CHO-M1 cells, IP1 TR-FRET (IP-One), carbachol + lithium. Potency, µM (series often up to 59.4 µM), for the others: top-dose activity, negative = IMPase inhibition, most hits filed as inhibitors. hit rate 0.35% among 210,000;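 note: IP1 builds up when IMPase is blocked and the TR-FRET signal falls; potency is the fitted concentration of half-maximal effect; plate controls were basal vehicle for no effect and high inhibitor control for full effect; nearly all actives have a fitted effect of over 50% in size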
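Steps: plate 2000 CHO-M1 cells per well and culture 16–30 h; add compound and lithium; incubate 30 min, 37C; add d2-IP1 tracer and Eu cryptate anti-IP1 antibody in lysis buffer; read after 10 min at room temperature.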
An asterisk follows results filed as active; ? = inconclusive; · = no result given; [ ] = another dose, or the depositor's remark. Shown are actives, neighbours in structure and some others; about 5.4% of the full set was active somewhere. Unless noted, calls come from the whole dose curve; as a rule, active = well fitted curve in the direction sought with a large enough effect; inconclusive = small, poorly fitted or top-dose-only effect, or another doubt; inactive = no such curve, though single readings can be large; an effect the other way counts as inactive or inconclusive. Unless noted, % is set by controls: 0 for no effect and ±100 for the full control effect.

SMILES | HPGD inh | IMPase inh | 12-hLO inh | 15-hLO-2 inh | PNC assembly inh | IMPase Li inh
O=C(c1ccc(Cl)cc1Cl)N1CCC(c2nc3c(nnn3Cc3ccco3)c(=O)[nH]2)CC1 | 20µM* | -1 | -19% | -22% | ? | 17%
COc1ccc2c(c1OC)C(=O)OC2CC(=O)c1ccc(O)cc1 (stereo not given) | 25µM* | 7 | -10% | 4% | ? | -9%[38.3 µM]
COC(=O)[C@@H]1CC2=CC(=O)CC[C@]2(C)[C@@]23O[C@@H]2C[C@@]2(C)[C@H](CC[C@@]24CCC(=O)O4)[C@@H]13 | -13% | · | -2%[0.00818 µM] | 11%[0.0915 µM] | · | -5%
O=[N+]([O-])c1cc2c(cc1/C=N/n1c(-c3ccccc3)n[nH]c1=S)OCO2 | 3.2µM* | 12 | -10% | -26% | ? | -5%[38.3 µM]
N#C[C@@H](Cc1ccc(O)c(O)c1)C(=O)N1CCc2ccccc21 | · | 3 | ? | ? | · | ·
CC(C)N(Cc1ccccc1)S(=O)(=O)c1n[nH]c(C(C)(C)C)n1 | -3% | · | -1%[11.4 µM] | -6%[11.4 µM] | · | 8%
COCCn1c(=O)cnc2cnc(N3CCN(C)CC3)nc21 | · | · | · | 9% | · | 0%
COC(=O)N1CCC2(CCCN(c3ccccn3)C2)CC1 | ? | · | 0% | -9% | · | 23%
Cc1ccc(C(=O)Nc2ccc(C(=O)N3CCCCC3)cc2)cc1 | · | · | · | · | · | 1%
CCOC(=O)c1cccc(NC(=O)CNS(=O)(=O)c2cccs2)c1 | -10% | 1 | -1% | · | -100* | -2%
O=C(Cc1ccccc1)NCCSCc1ccc(Cl)cc1 | 32µM* | 5 | -6% | 8% | -7 | 1%[38.3 µM]
O=C1C=CC2=C3c4cc(O)c(O)cc4CC3(O)COC2=C1O (stereo not given) | 25µM* | ? | ? | ? | · | 35%
O=C(COC(=O)C1CC1)c1c[nH]c2ccccc12 | -7% | 3 | -3% | 3% | -80* | 12%[38.3 µM]
COc1ccc(OC)c(S(=O)(=O)Nc2cc(OC)c(Cl)cc2OC)c1 | -11% | ? | -4% | 2% | -3 | -6%[38.3 µM]
CCOC(=O)c1c(C)oc2c1c(C(c1cccnc1)N1CCOCC1)c(O)c1ccccc12 (stereo not given) | 22µM* | 10 | ? | 33% | 23 | 11%[38.3 µM]
O=C(O)CCNCC(=O)O | -1% | · | -3%[11.4 µM] | -9%[11.4 µM] | · | -2%
CCN(CC)C(=O)c1ccc2nc3ccccc3nc2c1 | 0.89µM* | · | -4% | · | 28 | 14%
COc1ccc2nc(SC)c(C#N)cc2c1 | · | · | · | · | · | 11µM*
CCC(C)c1ccc(O)c(N)c1 (stereo not given) | ? | -6 | -27% | ? | -30 | -4%[38.3 µM]
Cc1cc(C)c(C)c(S(=O)(=O)NCC(=O)N2CCCC2)c1C | -2% | -9 | 3% | -6% | ? | 1%[38.3 µM]
Cn1c(=O)c2c(nc(CN3CCN(c4ccccc4F)CC3)n2CCN2CCOCC2)n(C)c1=O | -9% | -12 | -3% | · | -100* | 1%
CCOC(=O)c1cc(-c2ccccc2)n(CC(=O)O)c1C | 25µM* | 1 | 4% | -6% | -30 | 24%[38.3 µM]
CC(=O)NCCc1c(Cc2ccccc2)[nH]c2ccccc12 | 14µM* | 0 | -7% | 11% | · | 1%
CCOC(=O)C(C(=O)OCC)C1CS(=O)(=O)CC1C(C(=O)OCC)C(=O)OCC (stereo not given) | 6% | 4 | -1% | · | 9 | 3%
O=C(CN1C(=O)CCS(=O)(=O)c2ccccc21)Nc1ccc2c(c1)OCCO2 | -9% | 1 | -4% | · | -100* | 0%
SMILES | HPGD inh | IMPase inh | 12-hLO inh | 15-hLO-2 inh | PNC assembly inh | IMPase Li inh
O=C(CSc1ccccn1)Nc1ccccc1F | 18µM* | · | -2% | · | 25 | -1%
O=C(CNc1cccc(Cl)c1)NNC(=S)NCc1ccccc1 | · | · | · | · | · | 5%
NCCSC[C@H](N)C(=O)O | 2% | · | -2%[11.4 µM] | 7%[11.4 µM] | · | -2%
OCc1cn(-c2ccccc2)nc1-c1ccc(-c2nn(-c3ccccc3)cc2CO)cc1 | ? | 0 | -13% | -5% | 22 | 28µM*
O=C(CCSCCC(=O)NCc1ccco1)NCc1ccco1 | 16µM* | 2 | 1% | -29% | 27 | -5%
O=c1[nH]ccc2c(S(=O)(=O)N3CCCNCC3)cccc12 | ? | · | 1%[0.00818 µM] | -1%[0.0915 µM] | · | -17%
OCC1O[C@H](OC2C(CO)O[C@@](O)(CO)C2O)C(O)C(O)C1O (stereo not given in full) | -10% | · | -1% | 2% | · | 31%
S=c1[nH]nc(-c2ccc(Cl)cc2)n1-c1ccc2c(c1)OCCO2 | 14µM* | · | -3% | · | -15 | -6%
c1ccc(-c2nc(-c3ccccc3)c(NC3CCCCC3)o2)cc1 | -1% | · | 4% | · | · | -2%
CC(NC(=O)Cc1ccccc1)c1ccc(F)cc1 (stereo not given) | -29% | 0 | -1% | · | -18 | 1%
COC(CNC(=O)c1ccc2c(c1)nc(C)n2-c1ccc(F)c(F)c1)OC | 11µM* | 2 | -2% | · | -91* | 1%
OCCN1CCN(c2nc(NCc3ccco3)c3ccccc3n2)CC1 | -18% | ? | 1% | · | -88* | 5%
O=C(NC1CCCCC1)c1cc(-c2ccco2)on1 | · | -19 | -5% | -10% | 2 | ·
COc1ccccc1C(=O)Nc1nc2ccc(S(C)(=O)=O)cc2s1 | ? | · | 3% | · | -8 | 10µM*
CCOC(=O)C1=NN(C(=O)c2ccccc2)C(O)(c2ccc(C)cc2)C1 (stereo not given) | -5% | · | -6% | · | -95* | -5%
O=C(NC(=S)NNS(=O)(=O)c1ccccc1)c1ccc([N+](=O)[O-])cc1 | ? | · | -5% | · | ? | -2%
COc1ccc(/C=N/N2CCOCC2)cc1COc1ccc(Cl)cc1 | -8% | · | -3% | · | -111* | 4%
CCCC/C=C/C(NC(=O)c1ccco1)c1ccccc1 (stereo not given) | -30% | · | -2% | 1% | · | 3%
CC1CC(C)CN(C(=O)/C(=C\c2ccccc2)c2ccccc2)C1 (stereo not given) | 11µM* | · | -2% | · | 10 | 10%
Cc1ccccc1OCCCN1C(=O)C(=O)c2cccc(C)c21 | ? | 17 | ? | 25µM* | -15 | 26%[38.3 µM]
CC1=Nn2c(nc(-c3ccccc3)c2-c2ccccc2)N(CC(N)=O)C(=O)C1 | -9% | -3 | 0% | -3% | ? | -8%[38.3 µM]
C[C@@H]1NCC[C@H](CC(=O)O)[C@H]1CC(=O)O | -9% | · | 3%[11.4 µM] | -5%[11.4 µM] | · | 0%
CCCCN(CC)S(=O)(=O)c1ccc2c(c1)CCCN2C(C)=O | -6% | 9 | 0% | -7% | -10 | 26%[38.3 µM]
CCCCNC(=O)NC1(C(F)(F)F)Oc2ccccc2O1 | -6% | -9 | -4% | -6% | -12 | 23%[38.3 µM]
Cc1ccc(S(=O)(=O)N(C)Cc2ccc(-c3nnco3)cc2)cc1 | ? | 5 | 0% | 2% | 64 | -2%[38.3 µM]
